The record followed here is PubChem BioAssay (NCI).

Compounds without any hit were thinned out: in the full panel of roughly 83,000, 20% have a hit.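 48-hour exposure, single concentration, 96-well plates; percent growth endpoint where 0 means no net growth. Active: below 10.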 Calls of active or inactive are those of the source.

The subject of this experiment is MDA-MB-468 breast. Nature of the experiment: NCI-60 one-dose screen, 48 h (100 = growth as untreated, 0 = no growth, -100 = all killed). As to conditions: 10 µM unless noted.
`CCC1OC(OC)C=CC1=O` (centres undefined): the growth was 100% (inactive).

As to `COc1cc(Cc2cc(-c3ccccc3)n[nH]c2=O)cc(OC)c1OC`, the growth was 29% (inactive).

Regarding `CN1CCN(C(=O)[C@@]2(C)CC[C@]3(C)CC[C@]4(C)C(=CC[C@@H]5[C@@]6(C)CC[C@H](OC(=O)c7cccnc7)C(C)(C)[C@@H]6CC[C@]54C)[C@@H]3C2)CC1`, the growth is 92.6% (inactive).

`CN1CCN(Cc2ccc(NC(=O)c3cncc(C#Cc4cncc5nccnc45)c3)cc2C(F)(F)F)CC1`: the growth was 87% (inactive).

For `COc1ccc(C2c3ccccc3NC(=O)N2C2CCN(C)CC2)c(OC)c1` (centres undefined), the growth is 88.3% (inactive).

Regarding `Cc1cc(C)on1`, the growth is 98.5% (inactive).

For the compound `CCCCCCCCCCSc1ncnc2nc[nH]c12`, the growth was 8.95% (active).

As for `CN1C(=O)/C(=C/c2ccc(C(=O)Nc3ncc(Cc4ccc(F)cc4)s3)cc2)SC1=S`, the growth was 25.2% (inactive).

For `O=P(O)(O)OC1C(OP(=O)(O)O)C(OP(=O)(O)O)C(OP(=O)(O)O)C(OP(=O)(O)O)C1OP(=O)(O)O.[Cu+2]` (centres undefined), the growth was 85.8% (inactive).

As to `C#C[C@@]1(O)[C@@H](CO)O[C@@H](n2ccc3c(N)ncnc32)[C@@H]1O`, the growth is -45.3% (active).

As for `COc1ccc(/C=C/c2ccc3ccccc3n2)c(OC)c1`, the growth is 18.3% (inactive).

Regarding `O=C1Nc2ccccc2SC1c1ccccc1Cl` (centres undefined), the growth was 29.9% (inactive).

In the case of `CC(C)NC(=O)OCC#CCOC(=O)NC(C)C`, the growth was 99.9% (inactive).

In the case of `CC(C)n1nc(C#Cc2cccc3cc(-c4cccc(C(F)(F)F)c4)ncc23)c2c(N)ncnc21`, the growth is 98.3% (inactive).

In the case of `Cc1c(Cc2ccccc2)c(=O)oc2c(C)c(OCC(=O)n3nc(C#N)cc3N)ccc12`, the growth was 114% (inactive).

As for `C/C(=N\NC(=O)c1ccccc1N)c1ccccc1O`, the growth was 15.5% (inactive).

As for `COc1ccc(-c2[nH]nc(N)c2-c2cc(OC)c3c(c2)OCO3)cc1`, the growth is 33.5% (inactive).

With `O=C(Nc1ccc(F)cc1)Nc1ccc(Br)c(C(F)(F)F)c1`, the growth is -5.88% (active).

Turning to `O=[N+]([O-])c1ccc2c(c1)Cc1cc(I)ccc1-2`, the growth is 105% (inactive).

With `Nc1ncnc2c1CN(Cc1ccccc1)CC2`, the growth is 112% (inactive).

On to `O=C(Oc1ccccc1)c1cc(O)c(O)c(O)c1`, for which the growth was 71.7% (inactive).

Regarding `Oc1[nH]c2ccccc2c1N=Nc1nnc2n1N=C(c1ccccc1)CS2`, the growth is 104% (inactive).

As to `COc1ccccc1-n1c(-c2sc(NC(C)=O)nc2C)n[nH]c1=S`, the growth is 124% (inactive).

Take `COc1ccc(-c2ccc3cc(C(=O)Nc4ccc(O)c(C(=O)/C=C/c5cc(OC)c(OC)c(OC)c5)c4)ccc3c2)cc1`: the growth is 82.2% (inactive).

On to `Cn1cc(-c2csc(-c3cccc(F)c3)n2)c2cccnc21`, for which the growth is -49.6% [100 µM] (active).

In the case of `CNCCn1c(=O)c2cc(OC)c(OC)cc2c2ccc3cc4c(cc3c21)OCO4`, the growth is -53.9% (active).

Turning to `Cc1ccc(C2CC(c3ccc(Nc4nc(NCCO)nc(NCCO)n4)cc3)=NN2c2ccc(Cl)cc2)cc1` (centres undefined), the growth was 73.2% (inactive).

Take `O=C1OCC2=C1C(c1ccc3c(c1)OCO3)CC(=O)N2c1cccc(Cl)c1` (centres undefined): the growth was 88.1% (inactive).

In the case of `COc1cccc(-c2nc3sccn3c2-c2ccnc(NCCNC(=O)Nc3cccc(C(F)(F)F)c3)n2)c1`, the growth was 39.6% (inactive).

Consider `c1ccc(Nc2nnc(-c3cc(-c4cccnc4)n(-c4ccccc4)n3)s2)cc1`, for which the growth was 104% (inactive).

`COC(=O)c1cccc(NC2=C(Cl)C(=O)c3nc(C)ccc3C2=O)c1`: the growth is -71.3% (active).

For the compound `Nc1nc(-c2ccc(Cl)cc2)cc(-c2cc3ccccc3oc2=O)n1`, the growth is 94% (inactive).

In the case of `Cc1ccn2cc(Cc3cc(=O)oc4c3ccc3ccccc34)c(=O)nc2c1`, the growth is 117% (inactive).

With `COc1ccc(OC)c([N+](=O)[O-])c1C(=O)CNC(C)=O`, the growth is 98% (inactive).

Consider `OC(CSc1ccccc1)CN1CCN(c2cccc(Cl)c2)CC1` (centres undefined), for which the growth is 96.8% (inactive).

In the case of `CCOC(=O)c1ccc(NC(=O)CSC(N)=O)cc1`, the growth was 108% (inactive).

Take `CC/C=C\C[C@H](O)C/C=C1/C(=O)C=C[C@@H]1C/C=C\CCCC(=O)OC`: the growth is 3% (active).

For the compound `O=C(CCCN1C(=O)/C(=C/c2ccccc2F)SC1=S)N1CCOCC1`, the growth is 55.7% (inactive).

For the compound `N#Cc1nc(-c2ccccc2)oc1N1CC[C@@H](CO)C1`, the growth is 95.2% (inactive).
